High-throughput results deposited in PubChem BioAssay by National Center for Advancing Translational Sciences (NCATS).
In the library only some 12% were active in any assay of this set; here they are far more common.
JMJD2A Tudor inh – qHTS Assay for Inhibitors of JMJD2A-Tudor Domain | AlphaScreen JMJD2A-Tudor / H3K4me3 peptide binding | Potency, µM (top dose mostly 114 µM), most hits filed as inhibitors | hit rate 4.4% among 390,000; note: nearly all actives have a fitted effect of over 50% in size
BAZ2B inh – qHTS Assay for Inhibitors of BAZ2B; Bromodomain adjacent to zinc finger domain protein 2B (Homo sapiens), Q9UIF8; AlphaScreen BAZ2B-H3K14Ac peptide displacement; Potency, µM (series often up to 114 µM), actives largely listed as inhibitors; hit rate 4.4% among 360,000; AID 504333, 2011; note: nearly all actives have a fitted effect of over 60% in size
Target sequence (Q9UIF8 whole entry, looked up, the tested form may be a part): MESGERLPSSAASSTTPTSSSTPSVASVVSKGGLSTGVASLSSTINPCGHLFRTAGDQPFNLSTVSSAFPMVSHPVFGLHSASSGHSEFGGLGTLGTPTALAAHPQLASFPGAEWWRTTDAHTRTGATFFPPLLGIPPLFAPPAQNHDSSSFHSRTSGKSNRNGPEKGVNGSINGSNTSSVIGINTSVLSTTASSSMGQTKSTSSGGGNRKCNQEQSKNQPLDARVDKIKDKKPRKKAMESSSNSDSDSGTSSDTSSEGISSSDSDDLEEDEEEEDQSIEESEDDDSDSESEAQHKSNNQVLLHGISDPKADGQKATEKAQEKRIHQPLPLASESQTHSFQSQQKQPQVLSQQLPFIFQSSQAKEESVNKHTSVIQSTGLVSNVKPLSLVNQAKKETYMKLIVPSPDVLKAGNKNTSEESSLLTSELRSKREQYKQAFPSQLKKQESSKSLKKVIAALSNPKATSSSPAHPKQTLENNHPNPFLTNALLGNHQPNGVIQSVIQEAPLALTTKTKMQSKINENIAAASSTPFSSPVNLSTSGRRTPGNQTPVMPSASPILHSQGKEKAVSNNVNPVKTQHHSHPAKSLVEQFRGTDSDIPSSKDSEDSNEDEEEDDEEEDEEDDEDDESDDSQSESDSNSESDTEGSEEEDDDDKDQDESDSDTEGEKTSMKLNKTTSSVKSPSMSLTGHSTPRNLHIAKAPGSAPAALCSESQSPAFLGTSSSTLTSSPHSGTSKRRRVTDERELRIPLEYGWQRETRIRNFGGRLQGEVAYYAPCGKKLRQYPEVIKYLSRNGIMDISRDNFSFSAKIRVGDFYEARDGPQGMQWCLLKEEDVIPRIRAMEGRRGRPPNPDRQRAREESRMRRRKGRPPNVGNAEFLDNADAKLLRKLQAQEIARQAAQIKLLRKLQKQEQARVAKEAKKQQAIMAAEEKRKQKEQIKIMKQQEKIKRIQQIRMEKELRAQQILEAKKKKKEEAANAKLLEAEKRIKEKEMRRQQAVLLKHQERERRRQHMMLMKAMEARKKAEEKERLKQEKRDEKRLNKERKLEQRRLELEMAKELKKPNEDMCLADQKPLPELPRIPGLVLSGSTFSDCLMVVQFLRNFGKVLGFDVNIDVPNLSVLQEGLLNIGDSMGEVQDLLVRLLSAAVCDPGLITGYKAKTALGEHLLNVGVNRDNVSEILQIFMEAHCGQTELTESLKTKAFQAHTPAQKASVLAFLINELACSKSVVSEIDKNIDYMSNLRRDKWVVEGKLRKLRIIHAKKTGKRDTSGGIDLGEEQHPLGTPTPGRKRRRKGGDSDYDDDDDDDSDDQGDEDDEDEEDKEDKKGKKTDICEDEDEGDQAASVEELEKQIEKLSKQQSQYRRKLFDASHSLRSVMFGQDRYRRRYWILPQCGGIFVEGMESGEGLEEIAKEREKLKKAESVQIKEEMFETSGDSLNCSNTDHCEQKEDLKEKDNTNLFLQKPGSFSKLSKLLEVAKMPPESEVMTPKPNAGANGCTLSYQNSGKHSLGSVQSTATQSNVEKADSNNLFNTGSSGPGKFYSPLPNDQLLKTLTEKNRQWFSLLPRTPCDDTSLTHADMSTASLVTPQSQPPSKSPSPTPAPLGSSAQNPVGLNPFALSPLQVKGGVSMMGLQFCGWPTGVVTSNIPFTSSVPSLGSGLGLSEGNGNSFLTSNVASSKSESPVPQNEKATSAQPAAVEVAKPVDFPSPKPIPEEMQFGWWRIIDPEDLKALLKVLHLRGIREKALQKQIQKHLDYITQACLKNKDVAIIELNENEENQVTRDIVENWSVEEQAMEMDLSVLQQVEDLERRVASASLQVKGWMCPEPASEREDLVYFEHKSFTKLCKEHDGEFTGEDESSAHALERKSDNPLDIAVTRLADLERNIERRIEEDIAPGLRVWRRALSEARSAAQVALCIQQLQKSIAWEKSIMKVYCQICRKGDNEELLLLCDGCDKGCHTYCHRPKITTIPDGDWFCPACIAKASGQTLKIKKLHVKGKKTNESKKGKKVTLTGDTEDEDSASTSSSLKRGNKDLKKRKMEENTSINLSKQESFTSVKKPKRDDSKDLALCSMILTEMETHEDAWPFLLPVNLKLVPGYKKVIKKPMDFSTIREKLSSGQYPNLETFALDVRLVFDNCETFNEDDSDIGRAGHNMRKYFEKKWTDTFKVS
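BAZ2B 50 nM plus b-H3(5-23)K14Ac 50 nM, PBS pH 7.4/0.01% Tween-20, 30 min RT; compound added (max 110 uM), 30 min RT; streptavidin donor/Ni-chelate acceptor beads 10 ug/mL final, 20 min dark; AlphaScreen read.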
HP1b binding inh – HTS for Inhibitors of HP1-beta Chromodomain Interactions with Methylated Histone Tails. Chromobox protein homolog 1 (Homo sapiens), P83916. AlphaScreen HP1-beta / biotin-H3K9me3 peptide binding. Potency, µM (titrated, usually from 114 µM), most hits filed as inhibitors. hit rate 0.56% among 390,000. AID 540317, 2011; note: nearly all actives have a fitted effect of over 70% in size
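HP1-beta protein (50 nM final) preincubated 30 min at room temperature with biotinylated H3(1-18)K9me3 peptide (50 nM) in PBS pH 7.4, 0.01% Tween-20, then compound added for 30 min. AlphaScreen streptavidin donor/nickel chelate acceptor beads (10 ug/mL final), 30 min dark, luminescence read.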
G9a block – qHTS Assay for Inhibitors of Histone Lysine Methyltransferase G9a; Histone-lysine N-methyltransferase EHMT2 (Homo sapiens), Q96KQ7; G9a H3K9 monomethylation, AlphaScreen, 2 h; Potency, µM (top dose mostly 102 µM), most hits filed as inhibitors; hit rate 8.8% among 350,000; AID 504332, 2011; note: nearly all actives have a fitted effect of over 75% in size
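AlphaScreen detection with an anti-monomethyl H3K9 antibody quantified product after a 2 h room-temperature reaction containing 500 nM biotinylated H3K9 peptide, 20 µM SAM and 20 nM enzyme, which had been preincubated 15 min with compound.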
PLK1 PBD inh – qHTS for Inhibitors of PLK1-PDB (polo-like kinase 1 - polo-box domain): Primary Screen | Serine/threonine-protein kinase PLK1 (Homo sapiens), P53350 | hit rate 2.8% among 360,000 | Plk1 PBD binding of FITC phosphopeptide, fluorescence polarization | AID 720504, 2013 | Potency, µM, most hits filed as inhibitors; note: series mostly up to about 57 µM; nearly all actives have a fitted effect of over 65% in size
PI5P4K alpha inh – qHTS for Inhibitors of phosphatidylinositol 5-phosphate 4-kinase (PI5P4K); Phosphatidylinositol 5-phosphate 4-kinase type-2 alpha (Homo sapiens), P48426; PI5P4Kalpha enzyme, ADP-Glo luminescence, 60 min; hits give low values; max response, %; hit rate 1.2% among 330,000; AID 652105, 2013; active = max response of -50% or lower; inconclusive = between -30% and -50%; inactive = -30% or higher; note: value at the top dose of about 77 µM
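Quantitative HTS of the MLSMR library against PI5P4Kalpha with substrate. ATP added last at 5 microM final; room temperature, 60 minutes. Remaining ATP depleted, ADP converted and read as luminescence.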
Of the large screens only hits and unclear results are named; the others gave an inactive call. Unless noted, calls come from the whole dose curve; as a rule, active = well fitted curve in the direction sought with a large enough effect; inconclusive = small, poorly fitted or top-dose-only effect, or another doubt; inactive = no such curve, though single readings can be large; an effect the other way counts as inactive or inconclusive.

CCOc1ccc(/C=C2\SC(=S)NC2=O)cc1OC	BAZ2B inh inconclusive, G9a block 13µM, PI5P4K alpha inh -78
COc1ccc(N2CCN(C(CNC(C)=O)c3ccco3)CC2)cc1 (stereo not drawn)	G9a block inconclusive
O=C1CCCCCN1CP(=O)(O)CN1CCCCCC1=O	G9a block 50µM
COc1ccc(CCNCCN2CCOCC2)cc1	JMJD2A Tudor inh 20µM, BAZ2B inh 25.1µM, HP1b binding inh inconclusive, G9a block 3.55µM
CCOn1c(=O)c(-c2ccc(Cl)cc2)[n+]([O-])c2ccccc21	JMJD2A Tudor inh inconclusive, PLK1 PBD inh 21µM
COc1ccccc1C(=O)NCCC(=O)NC(C)c1ccc(-n2ccnc2)cc1 (stereo not drawn)	G9a block 20µM
NC(=S)NN=C1c2ccccc2-c2c(F)c(F)c(F)c(F)c21	JMJD2A Tudor inh inconclusive, HP1b binding inh inconclusive, PLK1 PBD inh 8.4µM (no result: BAZ2B inh, G9a block)
COc1ccc(NC(=O)C2=C(C)C(=O)OC23CCN(C(C)C)CC3)cc1Cl	BAZ2B inh inconclusive (no result: PLK1 PBD inh, PI5P4K alpha inh)
CC(C)Nc1nnc(SCC(=O)Nc2ccc(F)cc2)s1	G9a block 40µM (no result: PI5P4K alpha inh)
CCCCC(=O)N1C/C=C\C(c2ccc(OC)cc2)N(Cc2ccc(F)cc2)C(=O)C1Cc1ccccc1 (stereo not drawn)	none (no result: BAZ2B inh, G9a block, PLK1 PBD inh, PI5P4K alpha inh)
CC1=NN(c2ccccc2)C(=O)/C1=C/c1cn(C)c2ccccc12	JMJD2A Tudor inh 6.3µM, BAZ2B inh 5µM, HP1b binding inh 11µM
Cc1ccc(S(=O)(=O)NNC(=O)CCCCC(=O)NNS(=O)(=O)c2ccc(C)cc2)cc1	G9a block 45µM
Cc1c(Cl)cccc1NS(=O)(=O)c1ccc2c(c1)C1C=CCC1C(c1ccc(C(=O)O)cc1)N2 (stereo not drawn)	JMJD2A Tudor inh 56µM, BAZ2B inh 45µM, HP1b binding inh 50µM, G9a block 2.8µM, PLK1 PBD inh 11µM, PI5P4K alpha inh -102
CC12CCC(c3nnc(SCc4ccc(Cl)cc4)nc31)C2(C)C (stereo not drawn)	none
CCC(CO)Oc1cc(NCc2ccccc2)c2ncn(C(C)C)c2c1 (stereo not drawn)	JMJD2A Tudor inh inconclusive (no result: BAZ2B inh, G9a block)
CC1(C(=O)Nc2cccc(C(F)(F)F)c2)Cc2ccccc2C(=O)O1 (stereo not drawn)	none (no result: PLK1 PBD inh, PI5P4K alpha inh)
COc1ccc2c(c1)c1c(c(=O)n(-c3cccc(C)c3)c(=O)n1CC(=O)NCc1ccc(C)cc1)n2C	none (no result: PLK1 PBD inh, PI5P4K alpha inh)
COC(=O)c1ccccc1NC1=C/C(=N\S(=O)(=O)c2cccs2)c2ccccc2C1=O	JMJD2A Tudor inh 4µM, BAZ2B inh 1.4µM, HP1b binding inh 7.1µM, G9a block 1.8µM, PLK1 PBD inh 19µM, PI5P4K alpha inh inconclusive
COC(=O)C1=C(C)N(CCCC(=O)O)C(=O)NC1c1ccc(-c2ccccc2)cc1 (stereo not drawn)	PI5P4K alpha inh -75
O=S(=O)(c1ccc(Cl)cc1)N1CCN(c2nc(-c3cccc(Br)c3)nc3ccccc23)CC1	none (no result: BAZ2B inh, G9a block, PLK1 PBD inh, PI5P4K alpha inh)
COc1ccc(C(CNC(=O)c2ccc(S(=O)(=O)N3CC(C)CC(C)C3)cc2)N(C)C)cc1 (stereo not drawn)	none (no result: BAZ2B inh, G9a block)
COc1ccc(-n2c(Cc3cccn3C)nnc2SCC(=O)Nc2ccccc2F)cc1	JMJD2A Tudor inh inconclusive, BAZ2B inh inconclusive, G9a block 50.1µM
C[C@@H]1NC(=O)[C@H](CCCN=C(N)N)NC(=O)c2cc([N+](=O)[O-])cc(I)c2OCC[C@@H](C(=O)NC(CC(=O)O)C(N)=O)NC1=O (stereo partly drawn)	G9a block 40µM (no result: JMJD2A Tudor inh, HP1b binding inh, PLK1 PBD inh, PI5P4K alpha inh)
COc1ccc2[nH]c(C)c(C(=O)CN3CCc4cc(OC)c(OC)cc4C3)c2c1	G9a block 50µM
CC(=O)N1CCN(C(=S)c2ccc(N(C)C)cc2)CC1	HP1b binding inh inconclusive, G9a block 7.1µM, PLK1 PBD inh 21µM (no result: PI5P4K alpha inh)
COc1ccc(C2c3c(nc(CCc4ccccc4)[nH]c3=O)Oc3ccc4ccccc4c32)cc1OC (stereo not drawn)	none (no result: BAZ2B inh, HP1b binding inh, G9a block, PLK1 PBD inh, PI5P4K alpha inh)
COc1ccc2c(c1)-c1c(ssc1=S)C(C)(C)N2	JMJD2A Tudor inh 20µM, BAZ2B inh 13µM, HP1b binding inh 16µM, G9a block 7.9µM (no result: PI5P4K alpha inh)
CC(Oc1cc2oc(=O)cc(-c3ccccc3)c2cc1Cl)C(=O)NCC1CCC(C(=O)O)CC1 (stereo not drawn)	none
Cc1ccc(-c2[nH]ncc2CNC(C)c2ccccc2)cc1 (stereo not drawn)	JMJD2A Tudor inh 4.5µM, HP1b binding inh inconclusive (no result: BAZ2B inh, G9a block, PLK1 PBD inh, PI5P4K alpha inh)
